Most compounds without a hit are left out; they make up all but 2.2% or so of the library.
KLF5 inhibitor: suppresses KLF5 promoter-driven expression. DLD-1 KLF5 promoter-luciferase reporter, luminescence. inhibition, % at 5 µM. 290,000 compounds, 0.23% hits. AID 1700;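 active means inhibition above a per-plate limit of that plate's mean compound inhibition plus 3 SD, cut at about 60% in these data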;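 further: 0% = DMSO wells and 100% = LY294002 at 200 µM; higher means less KLF5 promoter-driven luciferase light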
Ba/F3 V617F tox: reduce viability of Ba/F3 cells dependent on JAK2V617F | Ba/F3 EpoR-JAK2V617F viability, ATP luminescence | inhibition, % at 5.6 µM | 220,000 compounds, 1.1% hits | AID 1446;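 active means inhibition above the campaign mean plus 3 SD over all tested compounds, cut at about 24% in these data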;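 further: cytokine-independent growth of Ba/F3 cells driven by EpoR plus mutant JAK2; 0% = DMSO-treated cells and 100% = JAK inhibitor I control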
aSyn 5UTR inh: MLPCN primary screen, SNCA 5' untranslated region. alpha-synuclein 5'UTR reporter, inhibitor activity. inhibition, % (tested at 7.5 µM). 300,000 compounds, 0.82% hits. AID 1813; in the data active means inhibition above about 60%; inconclusive means no clear call, values can overlap the other calls;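 further: H4 neuroglioblastoma cells stably carrying SNCA 5'UTR luciferase fusion; 0% = DMSO wells and 100% = positive control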
APP 5UTR inh: APP translation inhibition. SH-SY5Y APP 5'UTR-luciferase reporter, luminescence. inhibition, % at 2 µM. 190,000 compounds, 0.82% hits. AID 1285;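 active means inhibition above a set limit, derived from the sample mean plus 3 SD, cut at about 45% in these data; inconclusive means one replicate passes the limit while the other fails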
IEC-6 cytotox: IEC-6 cytotoxicity, counter-screen for KLF5 inhibitors; AID 1825; inhibition, % at 5 µM; 290,000 compounds, 0.78% hits; luminescence viability; in the data active means inhibition above about 22%;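 further: 0% = plate median of test compound wells and 100% = cytotoxic reference compound wells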
BaF3 tox: counter-screen for JAK2V617F inhibitors: parental Ba/F3 viability inhibitors. CellTiter-Glo ATP luminescence. inhibition, % at 5.6 µM. 220,000 compounds, 1.1% hits;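 active means inhibition above a per-campaign cutoff, the mean inhibition of all tested compounds plus 3 SD, cut at about 27% in these data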;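 further: 0% = DMSO wells and 100% = JAK Inhibitor I control wells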
BaF3 parental 2: reduces parental Ba/F3 viability, JAK2V617F counter-screen; shares compounds with Ba/F3 V617F tox; inhibition, % at 5.6 µM; 580 compounds, 31% hits; AID 1520; CellTiter-Glo luminescence; cells kept alive by added IL-3;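 active means cell growth inhibition above the hit limit set in the earlier mutant JAK2 cell screen, cut at about 27% in these data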;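 further: plate controls were DMSO-treated cells for no effect and JAK Inhibitor I control wells for full effect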
JAK2V617F conf: confirmation: loss of viability in JAK2V617F-dependent Ba/F3 cells; shares compounds with Ba/F3 V617F tox; Ba/F3 EpoR-JAK2V617F viability, CellTiter-Glo luminescence; inhibition, % at 5.6 µM; 580 compounds, 66% hits;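 active means mean inhibition above the hit cutoff derived in the earlier primary screen, cut at about 25% in these data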;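 further: 0% = DMSO-treated cells and 100% = JAK inhibitor I control wells; higher means lower luminescence from reduced cell ATP and viability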
* = called active by the depositor; ? = inconclusive; nt = no result shown.

SMILES	KLF5 inhibitor	Ba/F3 V617F tox	aSyn 5UTR inh	APP 5UTR inh	IEC-6 cytotox	BaF3 tox	BaF3 parental 2	JAK2V617F conf
O=C(NC1CCCCCC1)c1c2c(nc3ccccc13)CCN(Cc1ccccc1)C2	-13	-2	-57	-13	-2	3	nt	nt
Oc1ccc(Cl)cc1CNc1ccc(Br)cn1	-162	27*	-142	-59	-1	13	6	31*
CCOC(=O)Cc1csc(NC(=O)NC2(C(F)(F)F)Oc3ccc(Cl)cc3O2)n1 (stereo not given)	-44	30*	-37	31	1	18	2	44*
CC1CCCCN1S(=O)(=O)c1ccc(C(=O)Nc2nnc(-c3ccncc3)o2)cc1 (stereo not given)	6	0	-1	2	-1	7	nt	nt
Cc1ccc(N(CC(O)CN2C(=O)NC(C)(C)C2=O)S(=O)(=O)c2ccc(C)cc2)cc1 (stereo not given)	1	25*	-16	nt	1	2	0	-1
O=C(N/N=C/c1cc2c3c(c1O)CCCN3CCC2)c1ccccc1O	5	35*	104*	85*	-5	5	95*	96*
Cc1ccc(C(=O)n2c(N)nc3ccccc32)cc1	51	51*	81*	-35	9	21	6	-1
COc1ccc(C(=O)Nc2ccc3c(c2)C(=O)c2ccccc2C3=O)cc1OC	-47	-2	-9	-25	-4	6	nt	nt
COc1ccccc1NC(=O)c1ccc2c(O)c(S(=O)(=O)c3ccccc3)c(=O)[nH]c2c1	-30	nt	-4	nt	4	nt	nt	nt
Cc1ccc(N(CC(=O)Nc2cc(Cl)ccc2Oc2ccccc2)S(C)(=O)=O)cc1C	-6	26*	24	0	8	2	-4	3
CCCN1CCN(CCCNC(=O)c2cc3c(s2)-c2c(C)cccc2OC3)CC1	-29	nt	8	nt	10	nt	nt	nt
NC(=O)c1c(NC(=O)CN2CCN(S(=O)(=O)c3ccccc3)CC2)sc2c1CCC2	nt	nt	-11	nt	nt	nt	nt	nt
COc1ccccc1Nc1nc(-c2c(C)nc3ncccn23)cs1	-20	55*	-15	3	10	4	33*	59*
Cc1ccccc1N1CCN(Cc2c[nH]c3ccccc23)CC1	-19	35*	37	15	2	2	-5	29*
CCOC(=O)c1c(C)nc2cc(C)ccn12	-17	2	-10	-2	-6	3	nt	nt
CC1=CC(C)C2(CO)COC(c3ccccc3O)C1C2C (stereo not given)	11	58*	-12	3	-3	3	-5	1
CCC(C)[C@@H](NC(=O)OC(C)(C)C)c1nnc(S(=O)(=O)Cc2cccc(C)c2)o1 (stereo not given in full)	-2	26*	31	21	7	14	12	66*
COc1ccccc1CN1CN(S(=O)(=O)c2ccccc2)c2nc3ccccc3nc21	-17	4	-15	nt	5	-2	nt	nt
O=C(Nc1ccc(S(=O)(=O)N2CCCCC2)cc1)C1CCCO1 (stereo not given)	-2	nt	-3	nt	-1	nt	nt	nt
COc1ccc(N/N=C(\C#N)C(N)=O)cc1	-9	5	-13	18	7	8	nt	nt
COCCN(Cc1ccccc1)C(=O)c1ccc2c(=O)n3c(nc2c1)CCC3	nt	nt	8	nt	nt	nt	nt	nt
Cc1nc(NCc2ccccc2)[nH]c(=O)c1CCC(C)C	13	53*	-24	-1	4	-4	-1	-3
CC1CCCC(C)N1C(=O)Cn1nnc(-c2ccc([N+](=O)[O-])cc2)n1 (stereo not given)	-20	nt	-6	nt	2	nt	nt	nt
CC(=O)n1cc(N(C(=O)CCl)c2ccc(Cl)cc2)c2ccccc21	-24	98*	103*	nt	9	13	104*	98*
Cc1ccccc1CS(=O)(=O)c1nnc([C@H](CC(C)C)NC(=O)OC(C)(C)C)o1	-7	47*	8	36	11	2	-2	55*
SMILES	KLF5 inhibitor	Ba/F3 V617F tox	aSyn 5UTR inh	APP 5UTR inh	IEC-6 cytotox	BaF3 tox	BaF3 parental 2	JAK2V617F conf
Cc1ccc2nc(C)cc(Nc3ccc([N+](=O)[O-])cc3)c2c1	5	38*	10	19	6	4	1	82*
O=C(CSc1ncnc2nc[nH]c12)c1ccccc1	-67	8	-87	-34	8	24	nt	nt
COc1ccc(OC)c(C(=O)c2ccc(C(=O)c3cc(OC)ccc3OC)cc2)c1	-38	-4	17	-1	2	0	nt	nt
COc1ccc(/C=C/c2ccc3c(Br)ccc(O)c3n2)cc1	-95	nt	-151	nt	6	nt	nt	nt
Nc1c(-c2ccccc2)cnn1-c1ccc(C(=O)O)cc1	-84	53*	-130	-137	0	1	-3	-2
Cc1ccc(NS(=O)(=O)c2cc3c4c(cccc4c2)C(=O)NC3=O)cc1C	-1	25*	32	nt	15	11	45*	77*
Cc1ccc2nc(NC(=O)c3ccc(-c4nc5ccccc5s4)s3)sc2c1	14	0	nt	1	-8	4	nt	nt
[O-][N+]1=c2ccc(Nc3ccccc3)cc2=NC12CCCCC2	-1	42*	-57	33	10	8	5	98*
Cc1cc(C[n+]2ncsc2N)c2ncccc2c1	-1	-1	-15	nt	0	-5	nt	nt
COc1cccc(C2(O)CCN(C(=O)c3cccs3)CC2)c1	-26	55*	20	6	-4	0	-1	-2
CC1CCC(C(C)C)C(OCC(O)CNC(C)C)C1 (stereo not given)	-8	-4	15	nt	-6	3	nt	nt
Cc1ccccc1CN1C(=O)CSc2ccc(C(=O)N3CCOCC3)cc21	-32	33*	8	8	1	12	-1	-1
NC(=O)c1ccccc1NC(=S)NC(=O)CCc1ccccc1	68*	47*	11	71*	60*	7	18	91*
CCCCCn1c(=O)[nH]c2cc(C(=O)NCCN3CCCCC3C)ccc2c1=O (stereo not given)	0	nt	-13	nt	1	nt	nt	nt
O=C(Nc1ccccc1)c1cnc2ccccc2n1	-27	103*	-116	-51	19	10	-1	-4
C#CCSc1nsc(SCC#C)c1C#N	-45	45*	-32	7	-1	6	-4	72*
N=c1c2c3c(sc2ncn1Cc1ccco1)CCCCC3	-12	25*	-25	5	4	1	-5	8
Nc1c(C(=O)OCC2CCCO2)c2nc3ccccc3nc2n1-c1ccc2c(c1)OCCO2 (stereo not given)	-4	96*	21	-7	-8	2	-5	-10
Cc1oc2c(O)c(O)ccc2c(=O)c1-c1cnn(-c2ccccc2)c1	1	45*	-12	-18	1	0	23	99*
CCOc1ccc(N2C(=O)CC(Sc3nnnn3-c3ccccc3)C2=O)cc1 (stereo not given)	-17	33*	22	38	2	2	-6	7
COc1ccc(C(=O)OCC(=O)NCc2ccccc2)c(OC)c1OC	-28	103*	8	-22	-4	5	-5	-4
Nc1nc(N)c2nc(-c3ccccc3)c(N)nc2n1	-15	30*	35	-8	2	11	19	73*
Cc1ccc(C)c(N2CCN(C(=O)c3ccc(Cl)c(NC4=NC5CS(=O)(=O)CC5S4)c3)CC2)c1 (stereo not given)	-2	nt	18	nt	12	nt	nt	nt

Screens deposited in PubChem BioAssay by several laboratories.
